Assay [1] can be described thus: binders of probe aFSTL3 on microarray, primary screen, stem cell growth factor project, biochemical, small-molecule microarray, fluorescence 635/667 (AID 1064).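 Further: measures binding of the biotinylated anti-FSTL3 antibody to printed compounds.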 The conditions noted are these: higher = more signal.
A short description of assay [2]: binders from COS7 lysate, DM2A8 probe, primary screen, torsin A project, cell lysate, small-molecule microarray, fluorescence 635/667 (AID 1065). The conditions noted are these: higher = more signal, COS7 lysate expressing mutant human TOR1A.
Assay [3] can be described thus: binders of probe aFGF2 on microarray, primary screen, stem cell growth factor project, biochemical, small-molecule microarray, fluorescence 635/667 (AID 1067).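 Further: measures binding of biotinylated aFGF2 protein to printed compounds on slides; z-score merges feature fluorescence and signal-to-noise across triplicate slides.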 The conditions noted are these: higher = more signal.
Assay [4] can be described thus: binders of probe aFGF10 on microarray, primary screen, stem cell growth factor project, biochemical, small-molecule microarray, fluorescence 635/667 (AID 1071).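 Further: score merges 667 nm spot intensity and signal to noise from triplicate slides.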 The conditions noted are these: higher = more signal.
The target of assay [5] is Neurogenic locus notch homolog protein 2 (Homo sapiens) (UniProt Q04721). Description: Notch2 binders on small-molecule microarrays, primary screen, biochemical, small-molecule microarray, 635 nm fluorescence, stem cell growth factors (AID 1073). Conditions: Notch2 binding, higher = more signal.
Neurogenic locus notch homolog protein 2 (Homo sapiens), sequence (Q04721 whole entry, looked up, canonical isoform): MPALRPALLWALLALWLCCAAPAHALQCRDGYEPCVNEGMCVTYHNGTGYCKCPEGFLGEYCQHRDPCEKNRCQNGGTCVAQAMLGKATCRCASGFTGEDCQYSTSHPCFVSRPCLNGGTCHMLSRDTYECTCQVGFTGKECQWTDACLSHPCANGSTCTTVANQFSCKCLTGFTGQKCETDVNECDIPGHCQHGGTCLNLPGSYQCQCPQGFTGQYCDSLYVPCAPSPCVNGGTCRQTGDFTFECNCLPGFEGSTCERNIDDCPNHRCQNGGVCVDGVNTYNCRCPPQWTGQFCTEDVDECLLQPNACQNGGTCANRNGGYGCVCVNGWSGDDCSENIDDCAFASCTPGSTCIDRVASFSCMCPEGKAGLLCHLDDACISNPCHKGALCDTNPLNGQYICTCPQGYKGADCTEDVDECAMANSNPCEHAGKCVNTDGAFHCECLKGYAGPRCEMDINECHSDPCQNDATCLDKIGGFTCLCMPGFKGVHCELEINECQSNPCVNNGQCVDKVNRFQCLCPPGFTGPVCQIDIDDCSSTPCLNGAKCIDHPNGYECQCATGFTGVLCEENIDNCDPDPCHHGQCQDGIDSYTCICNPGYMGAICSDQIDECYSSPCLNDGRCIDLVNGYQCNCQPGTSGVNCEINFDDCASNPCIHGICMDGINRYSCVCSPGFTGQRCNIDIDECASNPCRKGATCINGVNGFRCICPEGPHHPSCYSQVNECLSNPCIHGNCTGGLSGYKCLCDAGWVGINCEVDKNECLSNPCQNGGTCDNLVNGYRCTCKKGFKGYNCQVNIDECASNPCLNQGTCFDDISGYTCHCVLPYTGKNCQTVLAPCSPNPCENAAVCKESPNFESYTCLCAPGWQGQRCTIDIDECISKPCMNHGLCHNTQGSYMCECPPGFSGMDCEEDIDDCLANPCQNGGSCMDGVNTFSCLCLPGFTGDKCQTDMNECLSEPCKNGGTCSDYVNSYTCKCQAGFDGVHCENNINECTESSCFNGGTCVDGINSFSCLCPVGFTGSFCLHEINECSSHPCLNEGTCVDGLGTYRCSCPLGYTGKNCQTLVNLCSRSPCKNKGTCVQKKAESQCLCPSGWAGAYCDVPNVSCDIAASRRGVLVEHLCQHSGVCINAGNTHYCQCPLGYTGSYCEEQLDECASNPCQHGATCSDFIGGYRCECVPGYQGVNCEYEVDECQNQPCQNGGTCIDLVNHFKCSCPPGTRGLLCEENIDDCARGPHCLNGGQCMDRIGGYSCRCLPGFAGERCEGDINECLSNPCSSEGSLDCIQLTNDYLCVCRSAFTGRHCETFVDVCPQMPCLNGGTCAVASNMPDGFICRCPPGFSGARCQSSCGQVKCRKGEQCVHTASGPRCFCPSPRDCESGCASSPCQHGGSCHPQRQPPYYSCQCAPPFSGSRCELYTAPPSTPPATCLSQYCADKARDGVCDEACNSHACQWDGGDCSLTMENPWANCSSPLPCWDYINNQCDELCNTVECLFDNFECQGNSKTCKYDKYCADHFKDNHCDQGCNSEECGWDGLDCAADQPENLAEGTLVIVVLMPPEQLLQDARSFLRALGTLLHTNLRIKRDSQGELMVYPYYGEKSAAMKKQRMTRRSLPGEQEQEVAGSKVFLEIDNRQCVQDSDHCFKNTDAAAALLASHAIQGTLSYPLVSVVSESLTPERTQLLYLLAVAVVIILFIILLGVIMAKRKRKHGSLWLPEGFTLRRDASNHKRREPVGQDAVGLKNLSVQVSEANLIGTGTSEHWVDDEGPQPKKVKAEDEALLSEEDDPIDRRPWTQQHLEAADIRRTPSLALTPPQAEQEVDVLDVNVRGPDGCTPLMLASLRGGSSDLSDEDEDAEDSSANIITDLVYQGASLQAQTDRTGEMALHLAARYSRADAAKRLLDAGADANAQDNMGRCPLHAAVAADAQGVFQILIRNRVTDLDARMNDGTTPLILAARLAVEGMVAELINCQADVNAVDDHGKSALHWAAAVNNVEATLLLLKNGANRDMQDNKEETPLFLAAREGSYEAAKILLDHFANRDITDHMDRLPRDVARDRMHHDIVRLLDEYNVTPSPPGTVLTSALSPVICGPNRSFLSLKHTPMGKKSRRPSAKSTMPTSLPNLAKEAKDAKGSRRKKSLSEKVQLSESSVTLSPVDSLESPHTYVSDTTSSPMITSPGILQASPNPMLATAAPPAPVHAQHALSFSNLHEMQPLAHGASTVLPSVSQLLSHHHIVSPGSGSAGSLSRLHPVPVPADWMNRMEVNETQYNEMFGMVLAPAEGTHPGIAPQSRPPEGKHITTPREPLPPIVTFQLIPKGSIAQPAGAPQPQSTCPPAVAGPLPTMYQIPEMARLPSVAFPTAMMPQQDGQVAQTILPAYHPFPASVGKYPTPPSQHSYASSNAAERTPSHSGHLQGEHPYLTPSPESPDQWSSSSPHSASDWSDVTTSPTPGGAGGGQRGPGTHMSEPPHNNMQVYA
Assay [6] concerns the target Pro-neuregulin-1, membrane-bound isoform (Homo sapiens) (UniProt Q02297). The assay is described as follows: NRG1 binders on small-molecule microarrays, primary screen, psychiatric disease protein project, biochemical, small-molecule microarray, fluorescence 635/667 (AID 1075).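 Further: score combines 667 nm spot fluorescence with signal to noise.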 Conditions: NRG1 binding, 635 nm fluorescence, higher = more signal.
The subject of assay [7] is Neuregulin-1 EGF-like domain. Description: binders of neuregulin-1 EGF-like domain, primary screen, biochemical, small-molecule microarray, 635 nm fluorescence (AID 1081).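 Further: binding of the protein to compounds printed on small-molecule microarray slides.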 The conditions noted are these: small-molecule microarray binding, higher = more signal.
Assay [8] can be described thus: FRG1 promoter luciferase signal modulators, primary screen, FRG1 inhibition for FSHD, cell-based, C2C12 myotubes, firefly/Renilla luciferase, luminescence (AID 1084). The conditions noted are these: higher = more signal, called active from +8 up or from −8 down.
A short description of assay [9]: binders of probe aFST on microarray, primary screen, stem cell growth factor project, biochemical, small-molecule microarray, fluorescence 635/667 (AID 1086).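 Further: score merges 667 nm fluorescence with signal-to-noise of each printed compound spot.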 The conditions noted are these: higher = more signal.
Assay [10] can be described thus: binders of probe aHhip on microarray, primary screen, stem cell growth factor project, biochemical, small-molecule microarray, fluorescence 635/667 (AID 1087).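 Further: score merges spot fluorescence at 667nm with spot signal to noise ratio.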 The conditions noted are these: higher = more signal.

The source made the active and inactive calls.

Pro-neuregulin-1, membrane-bound isoform (Homo sapiens), sequence (Q02297 whole entry, looked up, the tested form may be a part, canonical isoform): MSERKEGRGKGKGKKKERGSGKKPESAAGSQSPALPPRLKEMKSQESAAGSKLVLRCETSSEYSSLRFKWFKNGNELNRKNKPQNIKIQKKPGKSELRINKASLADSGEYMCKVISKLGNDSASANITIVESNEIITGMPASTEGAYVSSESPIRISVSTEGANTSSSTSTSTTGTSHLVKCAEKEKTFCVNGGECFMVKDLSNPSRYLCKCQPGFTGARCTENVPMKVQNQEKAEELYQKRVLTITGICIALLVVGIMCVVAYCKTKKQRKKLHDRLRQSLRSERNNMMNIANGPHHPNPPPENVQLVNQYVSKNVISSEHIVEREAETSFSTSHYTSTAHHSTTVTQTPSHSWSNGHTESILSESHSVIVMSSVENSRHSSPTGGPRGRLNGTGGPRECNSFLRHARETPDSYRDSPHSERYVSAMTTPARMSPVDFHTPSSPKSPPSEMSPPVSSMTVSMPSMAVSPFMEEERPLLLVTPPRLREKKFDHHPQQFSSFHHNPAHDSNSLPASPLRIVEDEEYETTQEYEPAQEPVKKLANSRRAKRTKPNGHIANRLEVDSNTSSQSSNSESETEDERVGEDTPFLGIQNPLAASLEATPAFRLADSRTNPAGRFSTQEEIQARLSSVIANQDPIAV

As to `C[C@@H](c1ccccc1)N1C(=O)[C@H]2[C@H]3[C@H](O)[C@H](O)CC(=NO[C@@H]4O[C@H](CO)[C@@H](O)[C@H](O)[C@H]4O)[C@H]3CC[C@H]2C1=O`, the composite z-score in [1] was -0.528; in [2], -0.0577; in [3], -0.0291; in assay [4], 0.303; in assay [5], 0.473; in [6], 0.0437. Further, the composite z-score in assay [7] was 0.343; in assay [9] it was 0.0934; in assay [10] it was -0.0383. For the same compound, the z-score in assay [8] is -0.412 (inactive).
`CCOC(=O)[C@H](Cc1ccccc1)NC(=O)CCC1CC(OC(=O)NCCc2ccc(F)cc2)CC2(CCCC(COC(=O)NCCCN3CCCC3=O)O2)O1` (stereo not given in full): the composite z-score is -0.478 in assay [1]; 0.291 in [2]; -0.0628 in [3]; 0.328 in assay [4]; 1.16 in assay [5]; 0.533 in assay [6]. Also, the composite z-score in assay [7] was 0.394; in assay [9], 0.326; in assay [10] it was -0.0994. The z-score in [8] is -1.9 (inactive).
For the compound `CC(CCN1CCCc2nc(C)c(C)cc21)=NO[C@@H](C)c1cc(-c2c(C)cc(C)cc2C)no1`, the composite z-score in [1] is -0.34; in assay [2], -0.685; in [3], -0.0069; in assay [4], 0.338; in [5], 0.121; in assay [6] it was 0.732. The results for the composite z-score in assay [7], in assay [9] and in assay [10] were 0.8, 0.0731 and -0.166, respectively. In addition, the z-score in assay [8] is -0.682 (inactive).
For `COc1ccc(O[C@H]2C=C[C@@H](c3ccccc3)O[C@@H]2CON=C2[C@H]3CCn4c(=O)n(-c5ccccc5)c(=O)n4[C@H]3[C@H](O)[C@@H]3O[C@H]23)cc1`, the composite z-score is -0.135 in assay [1]; 0.451 in assay [2]; -0.0973 in [3]; 0.372 in [4]; 1.24 in [5]; 0.238 in assay [6]. Moreover, the composite z-score in assay [7] came to 0.63; in assay [9], 0.358; in assay [10], 0.197. Moreover, the z-score in assay [8] was -0.243 (inactive).
Consider `CC(C)CON=C1C[C@@H](O)[C@@H](O)[C@@H]2[C@@H]3C(=O)N(c4ccc(F)cc4F)C(=O)[C@@H]3CC[C@H]12`, for which the composite z-score is -0.337 in [1]; 1.29 in assay [2]; -0.214 in assay [3]; 0.269 in [4]; 0.737 in assay [5]; 0.668 in assay [6]. Further, the values for the composite z-score in [7], in [9] and in assay [10] were 1.23, 0.803 and 0.111, respectively. In addition, the z-score in assay [8] was -0.858 (inactive).
For the compound `COC(=O)CC=C[C@@H](C)[C@@H](C=NO[C@@H]1O[C@H](COC(C)=O)[C@@H](OC(C)=O)[C@H](OC(C)=O)[C@H]1OC(C)=O)OC`, the composite z-score in assay [1] was -0.48; in assay [2] it was 1.26; in [3] it was 0.0167; in assay [4], -0.41; in assay [5], 1.03; in [6], -0.617. Further, the composite z-score is -1.05 in assay [7], 0.354 in [9] and 0.189 in [10]. In addition, the z-score in assay [8] is 0.572 (inactive).
Turning to `CCN1C(=O)[C@H]2[C@H]3[C@H](O)[C@H](O)CC(=O)[C@@H]3CC[C@H]2C1=O`, the composite z-score in [1] is -0.676; in [2], 0.0277; in assay [3] it was -0.0692; in assay [4], 0.463; in [5] it was 0.575; in [6], 0.379. The composite z-score is 1.01 in assay [7], 0.276 in assay [9] and -0.226 in assay [10]. Besides, the z-score in assay [8] is -0.136 (inactive).
With `COC(=O)CC=C[C@@H](C)[C@@H](C=NOCC[C@@H]1C=C[C@H](OC(C)=O)[C@@H](COC(C)=O)O1)OC`, the composite z-score in assay [1] is -0.413; in assay [2] it was 0.174; in [3] it was 0.0144; in [4], 0.502; in assay [5] it was 0.193; in assay [6], -0.0568. Besides, the composite z-score is 0.813 in [7], 0.0492 in assay [9] and 0.0053 in assay [10]. For the same compound, the z-score in assay [8] was 0.799 (inactive).
For the compound `CC(C)C[C@H](NC(=O)CCC1CC(OC(=O)NCc2cccc3ccccc23)CC2(CCCC(COC(=O)NCc3ccccc3)O2)O1)C(=O)NCC(c1ccccc1)c1ccccc1` (stereo not given in full), the composite z-score in assay [1] is -0.572; in assay [2], 0.139; in assay [3] it was -0.113; in assay [4] it was 0.618; in assay [5], 1.35; in assay [6] it was 0.438. Besides, the composite z-score in [7] was 1.2; in assay [9], 0.289; in assay [10] it was 0.238. For the same compound, the z-score in assay [8] is 0.244 (inactive).
For `CC(C)=NO[C@H](C)c1cn([C@H](CO)Cc2ccccc2)nn1`, the composite z-score in assay [1] is -0.125; in assay [2] it was 0.364; in [3] it was -0.0737; in [4] it was -0.116; in [5], 0.0781; in [6], 0.274. Further, the composite z-score is 0.316 in [7], 0.0676 in assay [9] and 0.0972 in [10]. In addition, the z-score in assay [8] was -0.266 (inactive).
Regarding `CC(C)=CCCC(C)=CCON=C1C[C@@H](O)[C@@H](O)[C@@H]2[C@@H]3C(=O)N(Cc4ccccc4)C(=O)[C@@H]3CC[C@@H]12`, the composite z-score was -0.249 in assay [1]; 0.585 in [2]; -0.0548 in assay [3]; 0.649 in assay [4]; 0.194 in assay [5]; 0.34 in assay [6]. Further, the composite z-score was found to be 1.05 in assay [7], 0.172 in [9] and 0.204 in [10]. In assay [8], the z-score was 0.365 (inactive).
On to `COc1ccc(O[C@H]2C=C[C@@H](c3ccccc3)O[C@@H]2COC(=O)CCC(C)=NO[C@@H]2O[C@H](COC(C)=O)[C@@H](OC(C)=O)[C@H](OC(C)=O)[C@H]2OC(C)=O)cc1`, for which the composite z-score was -0.468 in [1]; 0.135 in assay [2]; -0.152 in assay [3]; 0.608 in [4]; 0.424 in assay [5]; -0.0533 in [6]. In addition, the composite z-score in assay [7] was 0.929; in assay [9] it was 0.247; in assay [10], -0.236. Further, the z-score in assay [8] was 1.09 (inactive).
For `CC[C@@H](c1ccccc1)n1c(=O)n2n(c1=O)[C@H]1[C@H](O)[C@@H]3O[C@@H]3C(=NOC[C@@H](O)COCc3ccco3)[C@H]1CC2`, the composite z-score was -0.437 in assay [1]; 0.615 in assay [2]; -0.116 in [3]; 0.25 in [4]; -1.17 in [5]; -0.552 in [6]. The composite z-score in assay [7] was 0.727; in assay [9], -0.113; in [10], -0.741. For the same compound, in assay [8], the z-score was 0.0269 (inactive).
Take `C=COC[C@@H]1CN2[C@@H](CC[C@@H](C)[C@@H]2c2ccc(Br)cc2)C(=O)O1`: the composite z-score in assay [1] is -0.154; in assay [2] it was 0.436; in assay [3] it was -0.158; in assay [4], -0.134; in assay [5] it was -0.898; in assay [6], -0.0605. Moreover, the composite z-score in [7] is 0.673; in assay [9] it was -0.171; in assay [10], 0.643. In addition, in assay [8], the z-score is 0.151 (inactive).
Take `CCOC(=O)[C@H](CC(C)C)NC(=O)CCC1CC(OC(=O)NCc2cccc3ccccc23)CC2(CCCC(COC(=O)NCc3ccncc3)O2)O1` (stereo not given in full): the composite z-score in [1] was -0.678; in assay [2], 0.298; in assay [3], -0.151; in assay [4] it was 0.633; in [5], 1.12; in assay [6] it was 0.547. The composite z-score is 0.783 in [7], 0.407 in assay [9] and -0.236 in [10]. The z-score in assay [8] was -0.689 (inactive).
As for `O=C1C[C@@H](O)[C@@H](O)[C@@H]2[C@@H]3C(=O)N(C[C@@H]4CCCO4)C(=O)[C@@H]3CC[C@H]12`, the composite z-score in assay [1] was -0.469; in assay [2], 0.207; in assay [3] it was -0.0901; in assay [4] it was 0.377; in assay [5] it was 0.733; in [6], 0.17. The composite z-score in assay [7] is 0.723; in [9], 0.158; in assay [10], -0.487. Moreover, in assay [8], the z-score was -0.0616 (inactive).

For the origin of these results see PubChem BioAssay.
